# Results taken from PubChem BioAssay (NCI).
# Compounds without any hit were thinned out: in the full panel of roughly 83,000, 20% have a hit.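 Compound tested at a single concentration for 48 hours in 96-well plates; a percent growth value below 10 was scored as active.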 A number with no mark means an inactive call. Active and inactive are the calls of the source.
# Tested on: T-47D breast
# Experiment: NCI-60 one-dose screen, 48 h (100 = growth as untreated, 0 = no growth, -100 = all killed)
# Settings: 10 µM unless noted
row,SMILES,growth
1,C#CCOc1cc(N(CC)CC)ccc1C(C(=O)NC(C)(C)C)N(C(=O)C1CCc2cc(F)ccc2O1)c1ccc(F)c(Cl)c1 (stereo not drawn),42.3%
2,COc1cc2c(c(OC)c1OC)C(=O)CC(c1cccc(NC(=O)c3cc(NC(=O)[C@@H](N)CO)ccc3C)c1)O2 (stereo partly drawn),110%
3,O=C(O)Cn1c(O)c(/C=C2/C=c3cc4c(cc3=NC2=O)OCCO4)sc1=S,104%
4,CC(C)CSc1nc(NCCc2c[nH]c3ccccc23)c(C#N)c(-c2ccc(Cl)cc2)n1,31.7%
5,C=C1CCC2C3(C)COC(c4ccccc4)OC3CCC2(C)C1CC(Sc1ccccc1)C1=CCOC1=O (stereo not drawn),33.1%
6,O=C1c2c(c3c4cc(F)ccc4oc3c3[nH]c4ccc(Br)cc4c23)C(=O)N1O,23.9%
7,C#C[C@]1(O)CC[C@H]2[C@@H]3CC=C4c5sc(-c6ccc(O)c(O)c6)nc5CC[C@]4(C)[C@H]3CC[C@@]21C,-25.7% (active)
8,COc1ccc(N2N=C(c3ccc4c(c3)OCO4)CC2c2cccc(NC(=O)CCCNS(=O)(=O)c3ccc(F)cc3)c2)cc1 (stereo not drawn),53%
9,CN(C)CCn1c2ccccc2c2nc3cc(C(F)(F)F)ccc3nc21,59.4%
10,O=C(COc1ccc(NC(=O)Nc2ccc(Cl)c(Cl)c2)cc1)N=Nc1c(O)[nH]c2ccccc12,11.6%
11,CC1(C)CC[C@]2(C(=O)O)CC[C@]3(C)C(=CCC4[C@@]5(C)C[C@@H](O)[C@@H]6OC(c7cccc(Br)c7)OC[C@@]6(C)C5CC[C@]43C)C2C1 (stereo partly drawn),39.4%
12,CCN1C(=O)N(CC)C2NNC(Sc3c(C(=O)O)c4ccccc4n(C4CCCC4)c3=O)=NC21 (stereo not drawn),61.4%
13,O=c1[nH]c2ccccc2cc1CSc1cccc(Nc2nccc(-c3ccc4ccccc4c3)n2)c1,60.9%
14,O=C(c1ccc(OCCN2CCOCC2)cc1)C1[C@H](c2ccc(Cl)cc2)[C@@H](c2ccccc2)NC12C(=O)Nc1ccc(Cl)cc12 (stereo partly drawn),34.6%
15,CCN(CC)c1ccc(/C=N/Nc2nc(-c3ccc(Br)cc3)cs2)c(O)c1,80.9%
16,CCCCSc1nc(NCCc2c[nH]c3ccccc23)c(C#N)c(-c2ccc(F)cc2)n1,48.5%
17,COc1ccc(NC(=O)[C@@H](N)Cc2ccccc2)cc1C(=O)Nc1cccc(C2CC(=O)c3c(cc(OC)c(OC)c3OC)O2)c1 (stereo partly drawn),25.3%
18,Cc1cccc(NC(=O)CN2CCN(c3ncnc4c3cnn4-c3ccccc3)CC2)c1,72.1%
19,COc1ccc(NC(=O)[C@H](CO)NC(=O)OC(C)(C)C)cc1C(=O)Nc1cccc(C2CC(=O)c3c(cc(OC)c(OC)c3OC)O2)c1 (stereo partly drawn),25.8%

row,SMILES,growth
1,Cc1ccc(-c2nc(C#N)c(S(=O)(=O)N3CCN(S(=O)(=O)c4ccc(Cl)cc4)CC3)o2)cc1,92.1%
2,Cc1ccc(-c2nc(Nc3ccccc3S(N)(=O)=O)c3ccccc3n2)cc1,90.8%
3,Cc1ccc(C(=O)C(c2c[nH]c3ccccc23)c2c[nH]c3ccccc23)cc1,45.7%
4,COC(=O)/C=C/c1cccc2c1C(=O)NC(C)(c1cc3ccccc3oc1=O)N2 (stereo not drawn),51.4%
5,O=C(/C=C/c1ccc(O)c(O)c1)NC1CCOC1O (stereo not drawn),92.8%
6,CC1(C)CC[C@]2(C(=O)O)CC[C@]3(C)C(=CCC4[C@@]5(C)C[C@@H](O)[C@@H]6OC(c7ccccc7Br)OC[C@@]6(C)C5CC[C@]43C)C2C1 (stereo partly drawn),20.4%
7,C/C(=N\N=C1/C(=O)Nc2ccccc21)c1ccc2c(c1)Nc1ccccc1S2,26.8%
8,Cn1cc(-c2nc(N)nnc2-c2c[nH]c3ccc(Br)cc23)c2cccnc21,62.5%
9,Cc1nc(Nc2ccccn2)sc1C(=O)CC(SCC(=O)Nc1ccc(Cl)cc1)c1ccccc1F (stereo not drawn),-7.28% (active)
10,Cc1cc(=O)oc2cc(OCCCCOc3ccc(/C=C/C(=O)Nc4ccccc4N)cc3)ccc12,31.4%
11,CC(=O)OC[C@@]1(C)C2CC[C@]3(C)C(CC=C4C5CC(C)(C)CC[C@]5(C(=O)Nc5cccc(C)c5)CC[C@]43C)[C@@]2(C)C[C@@H](OC(C)=O)[C@@H]1OC(C)=O (stereo partly drawn),24.3%
12,CCCSc1nc(NCCc2c[nH]c3ccccc23)c(C#N)c(-c2ccc(OC)cc2)n1,15.3%
13,COc1ccc(N2N=C(c3ccc4c(c3)OCO4)CC2c2cccc(NC(=O)CCNS(=O)(=O)c3ccc(Cl)cc3)c2)cc1 (stereo not drawn),28.9%
14,Cc1ccc(-n2c(-c3cc4ccccc4nc3Cl)noc2=O)cc1,63.9%
15,Cc1ccc(/C=C/c2n(Cc3ccc4ccccc4c3)c3ccccc3[n+]2Cc2ccc3ccccc3c2)cc1,-51.1% (active)
16,Brc1ccc(-c2n(Cc3ccc4ccccc4c3)c(-c3ccccc3)c(-c3ccccc3)[n+]2Cc2ccc3ccccc3c2)cc1,-76.7% (active)
17,CCOC(=O)C(N=Nc1ccc(S(=O)(=O)N=C(N)N)cc1)C(C)=O (stereo not drawn),105%
18,COc1ccc2[nH]cc(-c3nc(N)nnc3-c3cn(C)c4ncccc34)c2c1,50.8%
19,CC(/C=C1\SC(=S)N(CCCC(=O)NC(CC(C)C)C(=O)O)C1=O)=C\c1ccccc1 (stereo not drawn),89.7%
